Shiga inhibitor = blocks Shiga toxin action in Vero cells; Vero cells, Shiga toxin protein synthesis inhibition reporter; inhibition, % at 38.7 µM; 290,000 compounds, 9.2% hits; AID 2315; in the data active = inhibition mostly above about 28%, no sharp cut-off; inactive = mostly below about 43%
NS1 inh = inhibitors of influenza NS1 protein function; 270,000 compounds, 0.4% hits; Potency, µM (highest dose often 46.1 µM); also: actives are rising curves; nearly all actives have a fitted effect of over 50% in size
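A cell-based growth assay was used: compounds that relieve NS1-induced slow growth of budding yeast raise OD600. Assay medium was yeast nitrogen base with ammonium sulphate and -URA supplement, pH 6.0, with 2% galactose.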
SARS PLpro yeast = inhibitors of SARS-CoV papain-like protease in yeast; S. cerevisiae expressing SARS-CoV PLpro, growth rescue; 330,000 compounds, 0.19% hits; Potency, µM (series often up to 32.9 µM), hits mostly activators; also: nearly all actives have a fitted effect of over 55% in size
CHX counter = counter-screen hit for Shiga toxin inhibitors, cycloheximide; cell reporter, cycloheximide protein synthesis inhibition counterscreen; max response, %; 300,000 compounds, 12% hits; AID 2314; in the data active = max response mostly above about 13%, no sharp cut-off; inactive = mostly below about 14%; also: read at 38.3 µM for the half of the compounds with a filed dose
Of the large screens only hits and unclear results are named; the others gave an inactive call. The list is not random: actives were taken first. Their share in the collection is about 12%. Unless noted, calls follow the shape of the full dose curve.

COc1ccc(-c2noc(-c3ccccc3C(=O)NCc3ccco3)n2)cc1	CHX counter 15
CCn1cc([N+](=O)[O-])c(C(=O)Nc2nc3ccc(OC)cc3s2)n1	CHX counter 15
CCCCc1nc2cc(C(=O)N3CCC(O)CC3)ccc2o1	Shiga inhibitor 47, CHX counter 38
CCOC(=O)N1CCN(Cc2nc(N)nc(Nc3ccc(Cl)cc3)n2)CC1	CHX counter 14.0
Cc1cc2oc(C(=O)Nc3nonc3C)c(C)c2cc1Cl	SARS PLpro yeast inconclusive
COc1ccc(/C=N/c2c(-c3ccc(OC)cc3)nc3n2CCS3)cc1	CHX counter 15
O=C(CSc1nc(=O)n2ccccc2n1)NCc1ccccc1Cl	none (no result: Shiga inhibitor, NS1 inh, CHX counter)
O=C1CCC(C(=O)Nc2ccccc2N2CCCC2)=NN1	none (no result: Shiga inhibitor, NS1 inh, CHX counter)
Cc1ccc2c(c1)c1ncnc(N3CCN(c4ccccc4)CC3)c1n2C	none
Cc1ccc(S(=O)(=O)N2CCCc3ccccc32)cc1C	Shiga inhibitor 23, CHX counter 17
O=c1c(-c2ccccc2)nc(-c2ccccc2)cn1O	SARS PLpro yeast inconclusive, CHX counter 21.3
CC(=O)NC1=NN(C(C)=O)C2(S1)C(=O)N(CC(C)C)c1ccc(C)cc12 (configuration not stated)	none
COc1cc(C=O)ccc1OCCOCCOc1ccc(Cl)cc1	none
CCC(=O)Nc1ccc(C(=O)Cn2ncc(Cl)c(Cl)c2=O)cc1	Shiga inhibitor 54, CHX counter 46
Cc1ccc(O)c(NC(=O)C2CC(c3c(F)cccc3Cl)=NO2)c1 (configuration not stated)	none
c1ccc(-c2ccc(-c3cnc4n3CCCCC4)cc2)cc1	CHX counter 22.5
Cc1ccc(N=Nc2c(O)n(CN3CCOCC3)c3ccccc23)cc1	Shiga inhibitor 106, CHX counter 63
CCOC(=O)c1cccc(NC(=O)c2cc3ccccc3o2)c1	Shiga inhibitor 57, CHX counter 49
COc1cc(NC(=O)Cc2ccccc2)ccc1NC(=O)c1ccco1	none
CCN1CCN(C(=O)C2CC(=O)N(c3ccc(Cl)cc3)C2)CC1 (configuration not stated)	none
COc1ccccc1OCC(=O)NCC1CCCCC1	none
O=C(N/N=C\c1cn[nH]c1-c1ccccc1)c1ccc([N+](=O)[O-])cc1	none
CC1=C(C)CC(C(=O)NNC(=O)c2ccccc2)C(C(=O)O)C1 (configuration not stated)	Shiga inhibitor 79, CHX counter 24
CCC(=O)/C=C1/Sc2ccc(OC)cc2N1CC	none
Cc1ccc(C(=O)c2nc3c(n2O)CCCC3)cc1	none
O=C(c1cc(-c2ccco2)on1)N1CCN(C(c2ccccc2)c2ccccc2)CC1	none
O=C(N/N=C/c1ccoc1)c1cccc([N+](=O)[O-])c1	none
Cc1cccn2cc(-c3c[nH]c4ccccc34)nc12	Shiga inhibitor 122, CHX counter 41
O=c1c2c3c(sc2nc(N2CCNCC2)n1CCc1ccccc1)CCCCC3	none
CC(C)c1nc(SCC(=O)N2CCc3ccccc32)n[nH]1	CHX counter 20.8 (no result: NS1 inh)
Cc1ccc(NC(=O)c2ccc(OC(=O)CCN3C(=O)c4ccccc4C3=O)cc2)cc1	Shiga inhibitor 72.3, CHX counter 36.7
COc1ccc(NC(=S)Nc2cccnc2)c(OC)c1	none (no result: NS1 inh)
Cc1cc(C)n(C(C)CC(=O)Nc2ccc3c(c2)OCO3)n1 (configuration not stated)	CHX counter 23.6
c1cncc(CNc2ncnc3ccc(-c4ccco4)cc23)c1	none (no result: Shiga inhibitor, NS1 inh, CHX counter)
CCC(Sc1nncn1C)C(=O)Nc1nnc(-c2ccccc2Cl)s1 (configuration not stated)	CHX counter 17
Cc1ccc(NC(=O)C2CCCN2S(=O)(=O)c2ccc(-c3ccc(=O)[nH]n3)s2)c(C)c1 (configuration not stated)	none
CC(C)Oc1ccc(N2C(=O)c3ccccc3C2=O)cc1	CHX counter 18
C[C@@H](NC(=O)c1nc[nH]c1C(=O)NCC(=O)OCc1ccccc1)c1ccccc1	none
Nc1nonc1-n1nnc(C(=O)N/N=C/c2ccc(OCc3cccc(Cl)c3)cc2)c1CN1CCCCC1	CHX counter 26.6
COc1ccc(Nc2nnc(SCC(=O)NC3CCS(=O)(=O)C3)s2)cc1 (configuration not stated)	none (no result: Shiga inhibitor, NS1 inh, CHX counter)
Clc1cc(CSc2ccccc2)nc(-c2ccccc2)n1	CHX counter 21.7
COc1ccc(/C(N)=N/OC(=O)C2CCCCC2)cc1OC	Shiga inhibitor 78, CHX counter 50
COc1ccc(-n2nc(C(=O)NCC(=O)N3CCN(c4ccccc4)CC3)c3ccccc3c2=O)c(OC)c1	none
CN(C)Cc1c(O)ccc2c1O/C(=C\C=C\c1ccccc1)C2=O	NS1 inh inconclusive, CHX counter 13
COc1ccc(C(=O)NC(=S)NCCO)cc1Br	CHX counter 16.4
CC(=O)N1CCN(c2ccc(NC(=O)c3ccccc3Br)cc2Cl)CC1	none
CC1CN(c2ccccc2)CCN1Cc1nc(Cc2ccccc2)no1 (configuration not stated)	none

Screening results (PubChem BioAssay)
